# Reference: PubChem BioAssay (EPA / NIEHS)
# Results filed as inconclusive are left out. Calls of active or inactive are those of the source. The calls were made as follows: active = hit-call score of the fitted dose curve at least 0.9, where 1 is the maximum; inconclusive = response in the unintended direction; inactive = score below 0.9.
# Key:
# [1] = target: Estrogen receptor (Homo sapiens) (UniProt P03372); test: NVS_NR_hER: NovaScreen (NVS) Nuclear Receptor Binding Assay for human Estrogen Receptor (ER) (AID 2283348)
# Method in brief: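 MCF7-derived receptor extract, radiolabelled ligand, competitive displacement. Read: scintillation counts at 18 h. DMSO = negative control/baseline. Primary 25 uM duplicate; follow-up concentration–response.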
# [2] = target: Estrogen receptor (Homo sapiens) (UniProt P03372); test: OT_ER_ERaERa_1440: Odyssey Thera (OT) 24-hour HEK293T Protein-Complementation Assay for Estrogen Receptor-alpha/-alpha Homodimer (AID 2283349);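 also: hits raise fluorescence above DMSO for agonists and antagonists alike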
# Method in brief: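 Cells (HEK293T) carrying the fragment-tagged ERα LBD (aa 310-547) pair are treated with chemical for 24 hours. Nuclear and/or cytoplasmic fluorescence is then quantified on a laser scanning cytometer. Activity is scored as signal gain against DMSO.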
# [3] = target: Estrogen receptor (Homo sapiens) (UniProt P03372); test: OT_ER_ERaERa_0480: Odyssey Thera (OT) 8-hour HEK293T Protein-Complementation Assay for Estrogen Receptor-alpha/-alpha Homodimer (AID 2283351);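 also: rise in fluorescence from reassembled reporter fragments on ERα LBD homodimer in nucleus or whole cell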
# Method in brief: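 HEK293T cells stably expressing a PCA pair of ER alpha LBD (residues 310-547) were dosed for 8 hours. The gain in fluorescence intensity, nuclear for agonists and whole-cell for antagonists, was measured by laser scanning cytometry against DMSO vehicle.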
# [4] = target: Estrogen receptor (Homo sapiens) + Estrogen receptor beta (Homo sapiens) (UniProt P03372+Q92731); test: OT_ER_ERaERb_0480: Odyssey Thera (OT) 8-hour HEK293T Protein-Complementation Assay for Estrogen Receptor-alpha/-beta Heterodimer (AID 2283352)
# Method in brief: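 Compound added to HEK293T cells carrying split-reporter-tagged ER-alpha and ER-beta LBDs, incubated 8 hours, then imaged by laser scanning cytometer. Signal rise in nucleus, or nucleus and cytoplasm, over vehicle was fitted in the positive direction.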
# [5] = target: chimpanzee Androgen Receptor (AR), AR (gene 747460) (UniProt O97775); test: NVS_NR_cAR: NovaScreen (NVS) Nuclear Receptor Binding Assay for chimpanzee Androgen Receptor (AR) (AID 2283346);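 also: radioligand displacement from AR measured by scintillation counting in a cell-free assay; a loss of bound radioligand signal versus DMSO counts as binding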
# Method in brief: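 Radioligand binding to chimpanzee AR expressed in Sf9/Sf21 cells, cell-free, measured 72 h after dosing by lysate-based scintillation counting. Loss of signal vs DMSO; initial duplicate screen at 25 uM, actives retested in concentration series.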
# [6] = target: Androgen Receptor/SRC-1 Co-activator, AR (gene 367) (UniProt P10275); test: OT_AR_ARSRC1_0480: Odyssey Thera (OT) 8-hour HEK293T Protein-Complementation Assay for Androgen Receptor/SRC-1 Co-activator (AID 2283354);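 also: hits raise the complementation signal above DMSO so AC50 marks enhancers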
# Method in brief: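 Split-Venus PCA, stable HEK293T, AR/SRC-1 fusions; 8 h exposure. Readout: 488nm N/C fluorescence ratio, ≥400 cells/image; fitted upward vs DMSO baseline.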
# Estrogen receptor (Homo sapiens) + Estrogen receptor beta (Homo sapiens), sequence (P03372 whole entry, looked up): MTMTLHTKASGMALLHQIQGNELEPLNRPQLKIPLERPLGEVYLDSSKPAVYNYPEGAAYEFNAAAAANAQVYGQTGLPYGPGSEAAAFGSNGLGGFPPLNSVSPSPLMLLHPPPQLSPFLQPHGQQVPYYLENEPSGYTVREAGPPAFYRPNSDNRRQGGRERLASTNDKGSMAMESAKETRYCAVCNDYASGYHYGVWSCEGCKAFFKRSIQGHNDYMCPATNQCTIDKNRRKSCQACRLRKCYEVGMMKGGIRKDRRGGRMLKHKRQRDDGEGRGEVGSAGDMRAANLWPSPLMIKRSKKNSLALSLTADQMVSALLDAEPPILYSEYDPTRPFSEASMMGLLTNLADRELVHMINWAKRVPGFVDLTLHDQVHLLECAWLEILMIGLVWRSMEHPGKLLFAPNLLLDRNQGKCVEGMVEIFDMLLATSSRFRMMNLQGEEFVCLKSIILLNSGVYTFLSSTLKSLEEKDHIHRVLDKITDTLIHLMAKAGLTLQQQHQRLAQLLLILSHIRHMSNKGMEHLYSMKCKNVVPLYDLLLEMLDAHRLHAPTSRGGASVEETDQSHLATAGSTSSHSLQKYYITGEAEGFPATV
# Estrogen receptor (Homo sapiens) + Estrogen receptor beta (Homo sapiens), sequence (Q92731 whole entry, looked up): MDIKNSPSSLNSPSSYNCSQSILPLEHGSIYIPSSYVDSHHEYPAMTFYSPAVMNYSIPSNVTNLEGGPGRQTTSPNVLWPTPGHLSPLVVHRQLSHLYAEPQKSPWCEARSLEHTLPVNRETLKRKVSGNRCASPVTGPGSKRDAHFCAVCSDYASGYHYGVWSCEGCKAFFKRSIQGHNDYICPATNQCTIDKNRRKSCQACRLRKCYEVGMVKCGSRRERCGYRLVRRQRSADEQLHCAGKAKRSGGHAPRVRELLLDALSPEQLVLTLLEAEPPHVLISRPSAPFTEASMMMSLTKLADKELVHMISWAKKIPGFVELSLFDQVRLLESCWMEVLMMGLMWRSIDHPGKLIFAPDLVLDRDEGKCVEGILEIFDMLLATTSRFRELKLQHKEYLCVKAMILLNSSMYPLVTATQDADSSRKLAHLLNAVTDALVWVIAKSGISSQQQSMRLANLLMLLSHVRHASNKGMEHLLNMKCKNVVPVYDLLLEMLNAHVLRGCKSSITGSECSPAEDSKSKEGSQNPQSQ
# Estrogen receptor (Homo sapiens), sequence (P03372 whole entry, looked up, the tested form may be a part): as the sequence (P03372 whole entry, looked up) above
# chimpanzee Androgen Receptor (AR), AR (gene 747460), sequence (O97775 whole entry, looked up): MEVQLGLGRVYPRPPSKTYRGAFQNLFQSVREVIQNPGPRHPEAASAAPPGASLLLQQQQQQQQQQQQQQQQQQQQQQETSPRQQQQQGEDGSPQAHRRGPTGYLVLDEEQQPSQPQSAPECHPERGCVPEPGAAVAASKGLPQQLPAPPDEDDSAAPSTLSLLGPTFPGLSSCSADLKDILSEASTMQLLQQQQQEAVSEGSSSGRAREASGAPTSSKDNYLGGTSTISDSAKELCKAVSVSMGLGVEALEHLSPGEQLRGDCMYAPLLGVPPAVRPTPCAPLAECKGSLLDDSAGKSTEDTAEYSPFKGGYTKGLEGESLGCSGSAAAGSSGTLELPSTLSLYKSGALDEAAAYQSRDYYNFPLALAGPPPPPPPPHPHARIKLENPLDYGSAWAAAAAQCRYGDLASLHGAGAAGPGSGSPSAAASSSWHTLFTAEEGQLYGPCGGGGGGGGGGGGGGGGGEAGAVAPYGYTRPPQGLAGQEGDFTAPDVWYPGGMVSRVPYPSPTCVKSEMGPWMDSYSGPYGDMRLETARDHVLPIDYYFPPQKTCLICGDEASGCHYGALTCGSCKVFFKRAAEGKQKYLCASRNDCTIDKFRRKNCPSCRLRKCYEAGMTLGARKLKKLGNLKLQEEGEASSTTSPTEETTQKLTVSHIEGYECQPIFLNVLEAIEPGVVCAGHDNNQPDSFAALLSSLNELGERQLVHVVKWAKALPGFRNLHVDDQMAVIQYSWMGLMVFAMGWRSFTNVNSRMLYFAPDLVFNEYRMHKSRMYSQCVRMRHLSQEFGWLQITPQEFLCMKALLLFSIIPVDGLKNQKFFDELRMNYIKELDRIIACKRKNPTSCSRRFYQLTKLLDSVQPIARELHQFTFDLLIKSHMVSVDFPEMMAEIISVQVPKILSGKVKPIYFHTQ
# Androgen Receptor/SRC-1 Co-activator, AR (gene 367), sequence (P10275 whole entry, looked up, the tested form may be a part): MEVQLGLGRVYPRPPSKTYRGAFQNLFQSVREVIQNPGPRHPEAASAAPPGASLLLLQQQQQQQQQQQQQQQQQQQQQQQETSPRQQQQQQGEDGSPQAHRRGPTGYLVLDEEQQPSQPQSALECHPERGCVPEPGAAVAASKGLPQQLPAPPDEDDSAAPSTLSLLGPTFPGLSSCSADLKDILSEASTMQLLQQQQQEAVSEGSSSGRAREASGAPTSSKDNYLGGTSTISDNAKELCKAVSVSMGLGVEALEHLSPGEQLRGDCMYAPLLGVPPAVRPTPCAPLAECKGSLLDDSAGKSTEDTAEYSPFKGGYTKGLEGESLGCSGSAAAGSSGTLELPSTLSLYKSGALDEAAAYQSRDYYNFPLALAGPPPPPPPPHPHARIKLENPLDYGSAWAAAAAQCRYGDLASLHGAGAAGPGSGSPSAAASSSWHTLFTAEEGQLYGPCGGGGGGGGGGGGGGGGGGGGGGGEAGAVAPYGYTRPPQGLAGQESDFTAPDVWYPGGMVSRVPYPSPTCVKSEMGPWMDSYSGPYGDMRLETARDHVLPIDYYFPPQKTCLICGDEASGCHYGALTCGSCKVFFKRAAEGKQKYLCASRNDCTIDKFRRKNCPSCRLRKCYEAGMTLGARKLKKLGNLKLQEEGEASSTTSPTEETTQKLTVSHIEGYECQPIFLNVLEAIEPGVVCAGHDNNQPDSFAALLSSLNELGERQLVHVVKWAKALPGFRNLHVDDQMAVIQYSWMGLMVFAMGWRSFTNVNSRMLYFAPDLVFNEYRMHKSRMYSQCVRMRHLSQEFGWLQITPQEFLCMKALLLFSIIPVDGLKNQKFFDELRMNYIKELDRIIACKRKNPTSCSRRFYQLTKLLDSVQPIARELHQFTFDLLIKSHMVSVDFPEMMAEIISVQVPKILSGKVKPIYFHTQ
smiles,measurement,setting,value
CCOC(=O)CCC(=O)OCC,outcome,[1],inactive
same,outcome,[2],inactive
same,outcome,[3],inactive
same,outcome,[4],inactive
Cc1oc(-c2ccccc2)nc1CCOc1cccc2c1ccn2CCC(=O)O,outcome,[1],inactive
same,outcome,[2],inactive
same,outcome,[3],inactive
same,outcome,[4],inactive
CC(=O)C(C)=CC1C(C)=CCCC1(C)C (centres undefined),outcome,[1],inactive
same,outcome,[2],inactive
same,outcome,[3],inactive
Clc1cc(Cl)c(Cl)cc1Cl,outcome,[2],inactive
same,outcome,[3],inactive
C=CCOC(=O)c1ccccc1C(=O)OCC=C,AC50,[5],14.5 µM (active)
same,AC50,[1],41.4 µM (active)
same,outcome,[2],inactive
same,AC50,[3],63.1 µM (active)
CC1(C)CC(N=C=O)CC(C)(CN=C=O)C1 (centres undefined),outcome,[2],inactive
same,outcome,[3],inactive
O=c1c(O)c(-c2ccc(O)c(O)c2)oc2cc(O)cc(O)c12,outcome,[1],inactive
same,outcome,[2],inactive
same,outcome,[3],inactive
same,AC50,[4],13.4 µM (active)
CCCCCCCCCCCCCCCC,outcome,[2],inactive
same,outcome,[3],inactive
C=CCc1ccc(O)c(OC)c1,AC50,[5],21 µM (active)
same,outcome,[1],inactive
same,outcome,[2],inactive
same,outcome,[3],inactive
Cc1cc(NC(=O)C(=O)O)cc(C)c1Oc1ccc(O)c2c1CCC2,outcome,[5],inactive
same,outcome,[2],inactive
same,outcome,[3],inactive
same,outcome,[6],inactive
Nc1ccc(S(=O)(=O)c2ccc(N)cc2)cc1,outcome,[2],inactive
same,outcome,[3],inactive
CC(CO)OC(C)CO (centres undefined) (tested in a mixture with another compound),outcome,[2],inactive
same,outcome,[3],inactive
CC1=C(/C=C/C(C)=C/C=C/C(C)=C/CO)C(C)(C)CCC1,outcome,[1],inactive
same,outcome,[2],inactive
same,outcome,[3],inactive
same,outcome,[4],inactive
CC=Cc1ccc(O)c(OC)c1,outcome,[1],inactive
same,AC50,[2],73.5 µM (active)
same,AC50,[3],57.6 µM (active)
C[C@]12C=CC(=O)C=C1CC[C@@H]1[C@@H]2C(=O)C[C@@]2(C)[C@H]1CC[C@]2(O)C(=O)CO,AC50,[5],14.8 µM (active)
same,outcome,[1],inactive
same,outcome,[2],inactive
same,outcome,[3],inactive
CC1(C)NC(=O)NC1=O,outcome,[2],inactive
same,outcome,[3],inactive
CC(=O)OC/C=C(\C)CCC=C(C)C,outcome,[2],inactive
same,outcome,[3],inactive
Cc1ccc2ncccc2c1,outcome,[2],inactive
same,outcome,[3],inactive
c1cc(-c2ccncc2)ccn1,outcome,[2],inactive
same,outcome,[3],inactive
NCCO,outcome,[2],inactive
same,outcome,[3],inactive
FC(F)(F)C(F)(F)C(F)(F)C(F)(F)C(F)(F)C(F)(F)CCI,outcome,[2],inactive
same,outcome,[3],inactive
OC[C@@H](O)[C@@H](O)[C@H](O)[C@H](O)CO,outcome,[2],inactive
same,outcome,[3],inactive
Cc1cc(=O)[nH]c(=S)[nH]1,outcome,[2],inactive
same,outcome,[3],inactive
CCNc1cccc(C)c1,outcome,[5],inactive
same,outcome,[2],inactive
same,outcome,[3],inactive
C[Si]1(C)O[Si](C)(C)O[Si](C)(C)O[Si](C)(C)O1,outcome,[1],inactive
same,outcome,[2],inactive
same,outcome,[3],inactive
same,outcome,[4],inactive
COc1cc(S(=O)(=O)O)c(C)cc1N=Nc1c(O)ccc2cc(S(=O)(=O)O)ccc12,outcome,[2],inactive
same,outcome,[3],inactive
CCCCN(CCCC)CCCC,outcome,[5],inactive
same,outcome,[2],inactive
same,outcome,[3],inactive
same,outcome,[4],inactive
CC(C)(C)c1cc(O)c(C(C)(C)C)cc1O,outcome,[1],inactive
same,outcome,[2],inactive
same,outcome,[3],inactive
same,outcome,[4],inactive
same,outcome,[6],inactive
Oc1ccc2c(c1)OC[C@@H](N1CCC(O)(c3ccc(F)cc3)CC1)[C@H]2O,outcome,[1],inactive
same,outcome,[2],inactive
same,outcome,[3],inactive
same,outcome,[4],inactive
Nc1nc(N)c2nc(CNc3ccc(C(=O)N[C@@H](CCC(=O)O)C(=O)O)cc3)cnc2n1,outcome,[2],inactive
same,outcome,[3],inactive
same,outcome,[4],inactive
COc1ccc(C)cc1N,outcome,[2],inactive
same,outcome,[3],inactive
same,outcome,[6],inactive
CC(=O)Oc1ccccc1C(=O)O,outcome,[2],inactive
same,outcome,[3],inactive
same,outcome,[4],inactive
same,outcome,[6],inactive
CNC(=O)[C@H]1O[C@@H](n2cnc3c(NCc4cc(Cl)ccc4OCc4cc(C)no4)ncnc32)[C@H](O)[C@@H]1N,AC50,[2],11.9 µM (active)
same,outcome,[3],inactive
same,outcome,[4],inactive
same,outcome,[6],inactive
NC(=O)Cn1c(=O)cc(CCN2CCN(c3nccc4sccc34)CC2)c2ccc(F)cc21,outcome,[2],inactive
same,outcome,[3],inactive
CCCCCCCCCCCCCO,outcome,[2],inactive
same,outcome,[3],inactive
same,outcome,[4],inactive
COCCOC[C@H](CC1(C(=O)NC2CCC(C(=O)O)CC2)CCCC1)C(=O)Oc1ccc2c(c1)CCC2 (some centres undefined),outcome,[2],inactive
same,outcome,[3],inactive
same,outcome,[6],inactive
Cc1c(C(=O)O)c(O)cc2c1C(=O)c1c(O)c([C@@H]3O[C@H](CO)[C@@H](O)[C@H](O)[C@H]3O)c(O)c(O)c1C2=O,outcome,[2],inactive
same,outcome,[3],inactive
same,outcome,[4],inactive
Cc1nc(C)nc(N2C[C@@H](C)N(c3ccnc([C@@H](C)O)n3)[C@@H](C)C2)n1,outcome,[3],inactive
CN1CCCC1=O,outcome,[2],inactive
same,outcome,[4],inactive
CCCCCC(=O)O,outcome,[2],inactive
same,outcome,[3],inactive
same,outcome,[4],inactive
Cc1ccccc1Cl,outcome,[2],inactive
same,outcome,[3],inactive
same,outcome,[6],inactive
Cc1ccc(N(C)C)cc1,outcome,[2],inactive
same,outcome,[3],inactive
same,outcome,[6],inactive
COCCOCCOC,outcome,[2],inactive
same,outcome,[4],inactive
Cc1cccc(C)c1O,outcome,[2],inactive
same,outcome,[3],inactive
same,outcome,[4],inactive
same,outcome,[6],inactive
